Each compound was assayed on Human papillomavirus type 1a protein E7 (residues 44-93) (assay: small molecules binding HPV E7 44-93 – biochemical, small-molecule microarray, residues 44-93, 635 nm fluorescence, primary screen (AID 1108;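 further: E7 fragment applied at 1 µg/mL in TBST for 1 h at 4 C; score combines spot fluorescence with its signal to noise ratio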)). Conditions: fluorescence 635 nm, higher = more signal.

| Compound | composite z-score |
| --- | --- |
| C=CCN1C(=O)[C@@]2(Cc3ccccc3)N=C(c3ccc(OCCCO)cc3)O[C@H]2c2ccccc21 | 0.974 |
| CC(=O)Nc1ccc([C@H]2[C@H](C)CC[C@H]3C(=O)N4[C@@H](CC[C@@H](C)[C@@H]4c4ccc(NC(C)=O)cc4)C(=O)N32)cc1 | 0.946 |
| COc1cc2c(cc1OC)CN(C(=O)[C@@H]1[C@H]3C(=O)O[C@H](c4ccccc4)[C@H](c4ccccc4)N3[C@H](c3ccccc3OCCO)[C@@]13C(=O)Nc1ccccc13)CC2 | 1.01 |
| CCOC(=O)C[C@H]1[C@H](OC(=O)Cc2ccc3c(c2)OCO3)[C@@H](NC(=O)c2ccc3ccccc3c2)c2cc(OCCCO)ccc2N1C(=O)Cc1ccc(OC)cc1 | 1.01 |
| CO[C@@H]1COC(=O)[C@H](C)NC(=O)CC=C[C@@H](C)[C@H](OC)COC(=O)[C@H](C)NC(=O)CC=C[C@H]1C | 0.0508 |
| CO[C@H]1COC(=O)CC=C[C@H](C)COC(=O)[C@@H](OCc2ccccc2)C=C[C@@H]1C | -0.217 |
| CCCC[C@@H]1C[C@H]1[C@@H](NC(=O)c1ccccc1)c1ccccc1C(F)(F)F | 1.38 |
| CO[C@@H]1COC(=O)[C@H](C)NC(=O)CC=C[C@@H](C)[C@H](NS(=O)(=O)c2ccc(C)cc2)COC(=O)CC=C[C@@H]1C | -0.232 |
| CC(=O)NCCCC[C@@H]1NC(=O)[C@H]2C[C@@H](C(=O)NCCCCCCN(C)C)[C@@H](c3cccc(OCCO)c3)N2C1=O | 1.37 |
| NC(=O)NCC#Cc1ccc2c(c1)[C@]1(C(=O)N2)[C@H](c2ccccc2OCCO)N2[C@H](c3ccccc3)[C@H](c3ccccc3)OC(=O)[C@H]2[C@@H]1C(=O)N1CCN(c2ncccn2)CC1 | 1.4 |
| C[C@]1(C(=O)NCc2ccccc2)c2ccccc2C(=O)N(Cc2cc(C(F)(F)F)cc(C(F)(F)F)c2)[C@H]1c1ccc(CO)cc1 | 1.1 |
| C=C(COC)/C(=C/C[C@@H](OC(C)=O)c1cccc(OCCO)c1)c1cc(C(=O)OC)ccc1OC | -0.307 |
| COC(=O)[C@H]1[C@@H]2COc3ccccc3[C@H]2N[C@H]1C(=O)OC | -0.339 |
| CCc1cccc(NC(=O)O[C@H]2[C@H](OC(=O)Nc3ccccc3)[C@@H](OC(=O)Nc3ccccc3)[C@@H](OC)O[C@@H]2CO)c1 | 1.51 |
| C=CCN1C(=O)[C@]2(O[C@H](CCn3cc(CCO)nn3)[C@@H]([Si](C)(C)c3ccc(OC)cc3)[C@@H]2C)c2cc(NC(=O)c3ccc(OC)cc3)ccc21 | 1.09 |
| C=C(COC)/C(=C/C[C@H](OC(C)=O)c1ccc(OCCO)cc1)c1cnc2ccccc2c1 | 0.5 |
| [N-]=[N+]=NCc1ccccc1C[C@]1(C(=O)N2CCCCC2)N=C(c2ccc(OCCCO)cc2)O[C@H]1c1ccccc1CN=[N+]=[N-] | 1.41 |
| CO[C@H]1O[C@H](CO)[C@@H](OC(=O)Nc2ccccc2)[C@H](OC(=O)Nc2ccc3c(c2)OCO3)[C@@H]1OC(=O)Nc1ccc2c(c1)OCO2 | 1.32 |

| Compound | composite z-score |
| --- | --- |
| CCOC(=O)C1=C[C@@H](c2ccccc2)N(S(=O)(=O)c2ccc(C)cc2)[C@H]1c1ccc(F)cc1 | 0.431 |
| CCCC=C(CCC)[C@@H](NC(=O)c1ccc(C(F)(F)F)cc1)c1ccccc1 | 1.17 |
| COC(=O)C[C@H]1O[C@]2(C(=O)N(Cc3ccccc3)c3ccc(I)cc32)[C@@H](C)[C@@H]1[Si](C)(C)c1ccc(OC)cc1 | -1.02 |
| CCC(=O)[C@]12O[C@@]3([C@@H]4C(=O)OCC[C@@H]41)N(CC)C(C)=C(C(=O)OC)[C@@H](c1ccccc1)N3C2=O | -0.933 |
| COCCOC(=O)N1C(=O)[C@@]2(c3cc(C#CC4=CCCCC4)ccc31)[C@H](c1ccc(O)cc1)N1[C@H](c3ccccc3)[C@H](c3ccccc3)OC(=O)[C@H]1[C@@H]2C(=O)N1CCCCCCC1 | 1.29 |
| O=C(CS)NCCCCCNC(=O)[C@H]1C[C@H]2C(=O)N3CCC[C@H]3C(=O)N2[C@H]1c1ccc(O)cc1 | -0.295 |
| CSCC[C@@H]1NC(=O)CC=C[C@@H](C)COC(=O)[C@H](CCSC)NC(=O)CC=C[C@@H](C)COC1=O | -0.507 |
| COCCOC(=O)N1C(=O)[C@@]2(c3cc(C#CCNC(N)=O)ccc31)[C@H](C(=O)N1CCCCCCC1)[C@H]1C(=O)O[C@H](c3ccccc3)[C@H](c3ccccc3)N1[C@@H]2c1ccccc1OCCO | 1.32 |
| O=C1O[C@H](c2ccccc2)[C@H](c2ccccc2)N2[C@H]1[C@@H](C(=O)Nc1nc3ccccc3s1)[C@]1(C(=O)Nc3ccc(C#CC4(O)CCCCCC4)cc31)[C@H]2c1ccc(O)cc1 | 1.38 |
| CC[C@H]1C2=C3C(CC[C@H]4C(OC)OC[C@](C)([C@@H]34)N(C(=O)OC(C)(C)C)C2)C(CO)C1CO (stereo partly specified) | 1.37 |
| CC(C)(C)OC(=O)CC[C@@]1(C(=O)NCc2ccccc2)N=C(c2ccc(OCCCO)cc2)O[C@@H]1c1ccccc1 | 1.33 |
| CC(C)[Si](OCC[C@H]1O[C@]2(C(=O)N(Cc3ccccc3)c3ccccc32)[C@@H](C)[C@@H]1[Si](C)(C)O)(C(C)C)C(C)C | 0.161 |
| C[C@H]1COC(=O)[C@H](Cc2ccccc2)NC(=O)[C@@H](C)COC(=O)[C@H](Cc2ccccc2)NC1=O | 0.844 |
| COc1ccc([Si](C)(C)[C@H]2[C@H](CC(=O)N3Cc4ccccc4C[C@H]3CO)O[C@@]3(C(=O)N(Cc4cccc(N5CCOC5=O)c4)c4ccccc43)[C@@H]2C)cc1 | 0.294 |
| CO[C@H]1COC(=O)[C@@H](OCc2ccccc2)C=C[C@H](C)[C@@H](OC)COC(=O)[C@H](OCc2ccccc2)C=C[C@@H]1C | -1.23 |
| C=C(COC)C(=O)CC[C@H](OC(=O)c1ccccc1-c1ccccc1C(=O)O)c1cccc(OCCO)c1 | 1.4 |
| Cc1ccc(S[C@]2(C(=O)O)CC(=O)N(Cc3ccccc3)[C@@H]2c2ccc(CO)cc2)cc1 | -0.323 |
| O=C(O)[C@@H]1Cc2c([nH]c3ccccc23)[C@@H](c2ccccc2)N1 | 0.681 |

Source: PubChem BioAssay
